In the library only some 11% were active in any assay of this set; here they are far more common.
Pf growth 96h = P. falciparum growth inhibition at 96 hour, primary screen for plastid delayed-death inhibitors | Potency, µM (top dose mostly 28.7 µM), inactives show top-dose activity change, negative = inhibition, hits mostly inhibitors | AID 504834 | 320,000 compounds, 6.9% hits | P. falciparum luciferase reporter growth, 96 h
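96 h incubation, 37 C, 5% CO2, of luciferase-reporter P. falciparum-infected RBCs (2% hematocrit, 0.05% parasitemia final) with test compounds; endpoint luminescence.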
Pf growth 48h = P. falciparum growth inhibition at 48 hours (one generation). P. falciparum luciferase growth in erythrocytes, 48 h. Potency, µM (doses to about 28.7 µM), inactives show at the top dose activity change, negative = inhibition, most hits filed as inhibitors. 310,000 compounds, 5.9% hits
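Cell-based growth assay: transgenic P. falciparum expressing firefly luciferase, cultured in red cells within RPMI 1640 containing 0.5% w/v Albumax, 24 mM bicarbonate and gentamycin. A drop in luciferase activity indicates inhibition.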
HCV inh = blocks hepatitis C virus; 340,000 compounds, 3.4% hits; Huh7.5.1 HCVcc-Cre infection, luciferase reporter, 44 h; Potency, µM (top dose mostly 41.8 µM), for the others: at the highest dose activity change, negative = inhibition, hits mostly inhibitors
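A cell-based infection assay in which seeded cells (1,000 per well) receive test compound after 4 h, are inoculated with HCVcc-Cre at approximately 0.5 moi, and are incubated 44 h before luminescence detection.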
AMA1-RON2 inh = AMA1-RON2 (P. falciparum) interaction inhibition. AlphaScreen AMA1-biotinylated RON2 peptide binding. Potency, µM (doses to about 58.2 µM), for the others: top-dose activity change, negative = inhibition, hits mostly inhibitors. 360,000 compounds, 0.2% hits. AID 720542;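 further: 0% = vehicle wells and -100% = peptide control; nearly all actives have a fitted effect of over 45% in size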
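AMA1 (3D7) with his tag at 25 nM final met compounds first, then biotinylated RON2 peptide at 25 nM; detection used donor plus acceptor beads, 10 µg/mL apiece, read by AlphaScreen after 30 min at room temperature.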
Numbers without * were called inactive; ? = inconclusive; / = not tested or not shown; ! = not active in a repeat; [ ] = dose if it differs, or a comment. The call rests on the fitted dose curve; in most records, active means well fitted curve in the direction sought with a large enough effect; inconclusive means small, poorly fitted or top-dose-only effect, or another doubt; inactive means no such curve, though single readings can be large; an effect the other way counts as inactive or inconclusive. Unless noted, on the % scale 0 is the no-effect control and ±100 the full control effect; potency means the concentration at half of the fitted maximal effect.

SMILES	Pf growth 96h	Pf growth 48h	HCV inh	AMA1-RON2 inh
COc1cccc(COC(=O)c2ccc3c(=O)n4c(nc3c2)CCC4)c1OC	?	13µM*	-8%	6%
C/C(=N\NC(=O)CCc1c[nH]c2ccccc12)c1cccc([N+](=O)[O-])c1	23%	30%	?	?
Cc1ccc(NC(=O)C2OCCc3ccccc32)cc1Cl (stereo not given)	8.3µM*	-7%	-7%	13%
O=C(c1ccccc1)N1CCN(C(=O)N2CCOCC2)CC1	/	/	13%	-4%
CCN(Cc1ccccc1)N=Nc1ccccc1	/	/	/	25%
C/C(=N\NC(=O)c1ccccc1)c1ccc(-n2ccnc2)cc1	25%	6%	8%	6%
CC(C)=CCN1CCN(CCC2=C(C)CCCC2(C)C)CC1CCO (stereo not given)	-14%	13µM*	?	7%
COc1cc(OC)c2c(-c3ccccc3)cc(=O)oc2c1C(CCN1CCCC(C)C1)c1ccc2c(c1)OCO2 (stereo not given)	?	12µM*	-25%	3%
CCC1CCCCN1CCCNC(=O)c1ccc2c(c1)N(Cc1ccc(F)cc1)C(=O)c1ccccc1S2=O (stereo not given)	?	?	?	-10%
O=C(CSc1nnc2ccc(-c3ccccn3)nn12)Nc1ccccc1F	2%	12%	16%	23%
O=C(Cn1ncc(Cl)c(Cl)c1=O)N1CCN(S(=O)(=O)c2ccc3ccccc3c2)CC1	?	-14%	5.6µM*	-17%
CC(=O)NC1=NN(C(C)=O)C(C)(c2cccs2)S1 (stereo not given)	10µM*	28%	3%	9%
O=C(CN1C(=O)NC2(CCCCCCC2)C1=O)Nc1ccc(Br)cc1	12%	-2%	32µM*	-4%
COc1ccc(/C(N)=N/OC(=O)Cc2ccccc2[N+](=O)[O-])cc1	13µM*	7%	?	-4%
O=C(NC1CCCC1)C1c2ccccc2OCC(=O)N1CCCN1CCOCC1 (stereo not given)	/	/	/	3%
N#CC(C(=O)Nc1ccc(Cl)c(Cl)c1)=C1Nc2ccccc2N1	2.6µM*	7%	-6%	61%
CC(C)(C)NC[C@H](O)CSc1nc(-c2ccc(C(N)=O)s2)cs1	11µM*	?	/	/
CCC1=Nc2cc(C(=O)NCCN3CCOCC3)ccc2Sc2ccc(C)cc21	-29%	?	?	0%
CCCc1nn2c(=O)cc(CSCC(=O)Nc3nnc(C(C)C)s3)nc2s1	12µM*	-14%	16%	18%
CCN(CC)c1ccc2c(O)cc(=O)oc2c1	74%	0%	11%	6%
Cc1ccc(/C=C(\NC(=O)c2ccccc2)C(=O)NC(Cc2ccccc2)C(=O)O)cc1 (stereo not given)	0.52µM*	1%	8%	7%[11.6 µM]
COc1cc(/C=C(/NC(=O)c2ccccc2)C(=O)Nc2ccc(O)cc2)c([N+](=O)[O-])cc1OC	10µM*	1%	0%	18%
COC(=O)c1ccccc1NC(=O)CN1CCC(C(=O)c2ccc3c(c2)OCCO3)CC1	1.5µM*	8%	?	-18%
CCOC(=O)N1CCN(C(=O)CN(Cc2ccc(Cl)cc2)S(C)(=O)=O)CC1	1%	-6%	5%	10%
O=C(c1cc(COc2c(F)cccc2F)on1)N1CCC(c2ccccc2Cl)C1 (stereo not given)	20%	-19%	3%	-2%
SMILES	Pf growth 96h	Pf growth 48h	HCV inh	AMA1-RON2 inh
O=C(Cn1c2ccccc2c(=O)c2ccccc21)Nc1cccc(F)c1	?	15µM*	-13%	13%
Cc1nn(-c2ccccc2)c2sc(C(=O)NCCN3CCOCC3)cc12	3.7µM*	?	2.2µM*	-12%
Cc1ccccc1C(=O)Nc1cccc(C(=O)N/N=C/c2cc(Cl)cc([N+](=O)[O-])c2O)c1	21%	60%	5%	?
O=C(/C=C/c1ccc(OCCCF)cc1)Nc1ccnc(-c2cccnc2)n1	?	10µM*	?	-13%
O=C(NCCCN1CCOCC1)C(Sc1ccccc1)c1ccccc1 (stereo not given)	7.4µM*	-10%	7%	3%
O=[N+]([O-])c1nn(-c2ccc3c(c2)OCCO3)n(O)c1=Nc1ccccc1	-8%	?	?	?
O=C(Nc1ccc(C(=O)N2CCC(N3CCOCC3)CC2)cc1)c1ccc(Br)o1	0%	30%	-11%	0%
Cc1cc(C)c(C(=O)C(C)OC(=O)c2ccccn2)cc1C (stereo not given)	-16%	103%	11%	40%
